{"source": "PubChem BioAssay (NCATS)", "note": "Inconclusive results are not listed. Activity calls are given as the source filed them. The call rests on the fitted dose curve; in most records, active means well fitted inhibition curve with a large enough effect; inconclusive means small, poorly fitted or top-dose-only effect; inactive means flat fitted curve, though single readings scatter. On the % scale 0 is the no-effect control and ±100 the full control effect; potency means the concentration at half of the fitted maximal effect."}
{"tested_on": "NIH3T3", "assay": "Cytotoxic Profiling of Annotated Libraries Using Quantitative High-Throughput Screening (AID 1296008); further: nearly all actives have a fitted effect of over 60% in size", "conditions": "Five cell lines viability, CellTiter-Glo ATP luminescence, 48-72 h; max response: hits give low values", "procedure,_shortened": "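Compounds were pin-transferred onto cells and incubated 48 or 72 hr at 37 degree Celsius, 95% humidity. CellTiter-Glo was added, plates sat 10 min at room temperature, then ATP-coupled luminescence was imaged as the viability read-out.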"}
{"molecule": "Cn1cc(-c2ccc3c(c2)CCN3C(=O)Cc2cccc(C(F)(F)F)c2)c2c(N)ncnc21", "max response": "-21.2% (inactive)"}
{"molecule": "CN(CC1COCCO1)S(=O)(=O)Nc1ccc2ccc3ncc(-c4cnn(C)c4)cc3c(=O)c2c1", "note": "(stereo unspecified)", "Potency": "3.26 µM (active)"}
{"molecule": "CC(C)c1ccc(NC(=O)c2cccs2)c(-c2nc3ccccc3[nH]c2=O)c1", "max response": "0.611% (inactive)"}
{"molecule": "CC(C)n1nc(C#Cc2ccccc2)c2c(N)ncnc21", "Potency": "11.6 µM (active)"}
{"molecule": "CCn1c(=O)c(-c2ccc(Cl)cc2Cl)cc2cnc(Nc3ccc(N4CCNCC4)c(F)c3)nc21", "Potency": "1.03 µM (active)"}
{"molecule": "COc1ccccc1N1CCN(c2ncnc3n[nH]c(Br)c23)CC1", "outcome": "inactive"}
{"molecule": "CC1(C)CCCC2(C)C1C(=O)C=C(C(=O)O)C2(O)C(=O)O", "note": "(stereo unspecified)", "max response": "-3.77% (inactive)"}
{"molecule": "CS(=O)(=O)Nc1ccc2oc3c(OC(F)F)ccc(C(=O)Nc4c(Cl)cncc4Cl)c3c2c1", "max response": "-9.63% (inactive)"}
{"molecule": "NC(=O)N1CCC(CC(=O)N2CCC(C3c4ncc(Br)cc4CCc4cc(Cl)cc(Br)c43)CC2)CC1", "note": "(stereo unspecified)", "max response": "2.37% (inactive)"}
{"molecule": "CCS(=O)c1nc(-c2cccc(OCc3ccccc3)c2)cc(C(F)(F)F)n1", "note": "(stereo unspecified)", "Potency": "18.4 µM (active)"}
{"molecule": "Cc1cc(F)ccc1[C@H]1C[C@@H](N2CCN3C(=O)CC[C@H]3C2)CCN1C(=O)N(C)[C@H](C)c1cc(C(F)(F)F)cc(C(F)(F)F)c1", "outcome": "inactive"}
